± gives the standard deviation of the averaged measurements. Over roughly 33,000 sequences, “E-score (dimensionless, -0.5 to 0.5)” has its median near -0.046; the highest 2% begin near 0.36. The sample holds the highest values, similar sequences and a random draw of the others, so the mix is not that of the screen.
These sequences were tested on T1, SpTbr T-box DNA-binding domain (GST fusion) (assay: PBM E-score of 8-mer (E-score (dimensionless, -0.5 to 0.5)); Tbr is Tbrain of the sea star Patiria miniata (Pm) or the sea urchin Strongylocentrotus purpuratus (Sp); higher = stronger binding preference). Settings: the construct has about 5 more residues each side.
T1 sequence: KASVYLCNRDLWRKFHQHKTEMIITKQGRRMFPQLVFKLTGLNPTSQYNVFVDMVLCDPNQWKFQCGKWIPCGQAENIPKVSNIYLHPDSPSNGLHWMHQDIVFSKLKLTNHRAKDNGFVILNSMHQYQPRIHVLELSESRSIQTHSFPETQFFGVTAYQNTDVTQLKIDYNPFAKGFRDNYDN
How it was run: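 GST-fused Tbr T-box DNA-binding domains (the whole T-box plus about five flanking residues) were expressed in BL21 E. coli at 20 °C and purified by glutathione affinity chromatography. Universal Agilent oligonucleotide arrays were made double-stranded by primer extension, incubated with 200 nM protein in PBS (pH 7.5), then scanned and quantified. Every ungapped 8-mer was scored from probe intensities. The Universal PBM Analysis Suite gave each word an enrichment E-score, averaged over duplicate arrays.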

Row | Sequence | PBM E-score of 8-mer
1 | CGTGCAAA | 0.146 ± 0.024
2 | GCATCCCA | -0.16 ± 0.063
3 | GTTCATCA | 0.0211 ± 0.0087
4 | CAGAATGC | 0.0116 ± 0.023
5 | GACCTACA | -0.0944 ± 0.046
6 | AGGAGAGG | -0.247 ± 0.019
7 | TACGTGAA | 0.0338 ± 0.073
8 | CTGGCACC | 0.367 ± 0.018
9 | CGTCCTGC | -0.234 ± 0.0096
10 | AGGCGACC | 0.012 ± 0.083
11 | ACAGAGGG | -0.118 ± 0.029
12 | ACACACGA | -0.00198 ± 0.078
13 | AACCTCGC | 0.152 ± 0.055
14 | AGGTTGAT | -0.0456 ± 0.014
15 | GCACGCGA | 0.186 ± 0.025
16 | AAGTAGAA | 0.0466 ± 0.046
17 | GTGACAAC | 0.4467 ± 0.0025
18 | ACCAGACT | -0.1941 ± 0.0019
19 | AGGAAAAT | -0.182 ± 0.018
20 | AAACACCT | 0.442 ± 0.015
21 | CGAGGTCC | -0.207 ± 0.017
22 | AGTAATCG | 0.087 ± 0.023
23 | CACCTACG | 0.373 ± 0.0055
24 | ATCGCAAG | 0.177 ± 0.03
25 | AAAGTGTT | 0.416 ± 0.035

Row | Sequence | PBM E-score of 8-mer
26 | ACGGTGAT | 0.115 ± 0.028
27 | GTGCGTCA | 0.187 ± 0.009
28 | ATGTGTAA | 0.342 ± 0.0099
29 | AAGTGACC | 0.233 ± 0.041
30 | GCAGCCCC | -0.15 ± 0.027
31 | AACCCCGC | 0.136 ± 0.034
32 | ATTCTCAG | 0.0379 ± 0.094
33 | CTGGCACA | 0.1856 ± 0.00035
34 | CGTGACAA | 0.364 ± 0.0037
35 | ACGGTGTG | 0.3578 ± 0.0014
36 | CGTGCCTA | -0.0792 ± 0.002
37 | ACACACAT | 0.328 ± 0.0053
38 | AGCGAACA | 0.078 ± 0.037
39 | GACGTTCC | -0.197 ± 0.016
40 | ACTCATAA | -0.0942 ± 0.0043
41 | CGGGTGTC | 0.3608 ± 0.0021
42 | AGTTAACA | 0.334 ± 0.023
43 | GAAGTGTA | 0.304 ± 0.0081
44 | AGTGCGAA | 0.47263 ± 0.00019
45 | CTACTTGA | 0.0916 ± 0.062
46 | GCTAACCC | 0.04 ± 0.097
47 | CATGTGTC | 0.3458 ± 0.0021
48 | AGCAAAGC | -0.0455 ± 0.048
49 | AACACCCC | 0.39126 ± 9.9e-05
50 | ATCGCGTA | 0.13 ± 0.024

Row | Sequence | PBM E-score of 8-mer
51 | CGAGAGTA | 0.0304 ± 0.018
52 | CGACTGAC | 0.0364 ± 0.013
53 | AAACACCA | 0.238 ± 0.027
54 | TATGTACA | -0.174 ± 0.083
55 | AGCAAGAT | -0.0318 ± 0.027
56 | AACACTCA | 0.31 ± 0.0041
57 | CACCTCCC | 0.389 ± 0.017
58 | AGTGTGGA | 0.373 ± 0.035
59 | CGGCGCCC | 0.0161 ± 0.043
60 | TGGGTGAA | -0.137 ± 0.0066
61 | CTCTCCAC | 0.0528 ± 0.073
62 | CGATCACG | 0.221 ± 0.037
63 | TATTCACA | 0.423 ± 0.023
64 | ACGTGAGA | 0.3312 ± 0.0033
65 | AGACTGCG | 0.0627 ± 0.0045
66 | AATTGGAC | -0.187 ± 0.049
67 | ATTAGCAA | -0.0446 ± 0.11
68 | GAGTGTAA | 0.235 ± 0.04
69 | ACAAGGTC | 0.202 ± 0.026
70 | CGTGTCTA | 0.135 ± 0.05
71 | CGGTGTCC | -0.0339 ± 0.0071
72 | CACCTAGG | 0.392 ± 0.012
73 | CGGTCAGC | -0.186 ± 0.18
74 | CACAACTC | 0.25 ± 0.0039
75 | CTTCACCC | 0.123 ± 0.04

Row | Sequence | PBM E-score of 8-mer
76 | GGTCTCGA | -0.115 ± 0.014
77 | CTTCGCTC | -0.00285 ± 0.036
78 | CGAAGACC | -0.109 ± 0.036
79 | ACGTTAAC | 0.255 ± 0.013
80 | CGATGCAG | -0.164 ± 0.022
81 | GCCACTTA | 0.244 ± 0.011
82 | AGATCTCA | 0.098 ± 0.054
83 | CGCATATC | -0.0822 ± 0.013
84 | CTCGCGAA | 0.389 ± 0.012
85 | CTGCGACA | 0.198 ± 0.036
86 | ATCAACAT | -0.111 ± 0.028
87 | AGCACCCG | 0.257 ± 0.011
88 | CCTGTGAG | 0.24582 ± 4.2e-05
89 | TACACCCA | 0.105 ± 0.011
90 | CTCTGACA | 0.233 ± 0.019
91 | CCTGGGAG | 0.0895 ± 0.0077
92 | ACAGGTGG | 0.316 ± 0.026
93 | AGTGTGTA | 0.229 ± 0.018
94 | AGCGTGAA | 0.413 ± 0.018
95 | CAGGACTA | -0.191 ± 0.029
96 | GAGTGCGC | -0.0493 ± 0.043
97 | ACACGTCT | 0.342 ± 0.0038
98 | ATCGCCTC | 0.169 ± 0.061
99 | ATAACGCC | 0.28 ± 0.032
100 | GCAGGTCA | 0.036 ± 0.077

Row | Sequence | PBM E-score of 8-mer
101 | AGTGAGAT | 0.287 ± 0.033
102 | ACTGTTAC | 0.168 ± 0.0045
103 | TGTGCAAA | 0.225 ± 0.033
104 | CAAGTAGA | -0.0961 ± 0.025
105 | CTCACATC | 0.377 ± 0.013
106 | GTCGTCAC | 0.337 ± 0.025
107 | CGGTGGAA | -0.0405 ± 0.033
108 | ACACTTAT | 0.402 ± 0.0068
109 | GCTGATCA | 0.179 ± 0.059
110 | CGGCGCTA | 0.152 ± 0.019
111 | AACACTGA | 0.0941 ± 0.085
112 | ACTCTCCG | -0.0225 ± 0.053
113 | CCTCACAA | 0.233 ± 0.0063
114 | TGTGAAAA | 0.394 ± 0.048
115 | CCGCCTCG | -0.0478 ± 0.058
116 | GTCCACAA | 0.153 ± 0.039
117 | ATACAGGG | -0.276 ± 0.015
118 | GCCTAAGA | -0.128 ± 0.039
119 | GTTGTTAA | 0.339 ± 0.034
120 | CGTGAGCA | 0.105 ± 0.039
121 | CCACCACA | 0.131 ± 0.073
122 | GTATGGCA | 0.0595 ± 0.0057
123 | AGTTGTTC | 0.00852 ± 0.024
124 | GTCAACAC | 0.434 ± 0.0065
125 | ACAGCTCC | 0.157 ± 0.0081

Row | Sequence | PBM E-score of 8-mer
126 | AACAGGTA | 0.0912 ± 0.072
127 | AGGTGTGG | 0.486 ± 0.0081
128 | AACACGTG | 0.36 ± 0.008
129 | ACGCGCGC | 0.189 ± 0.056
130 | CCTGGGCG | 0.118 ± 0.03
131 | GTCACCCA | 0.203 ± 0.0083
132 | AAAAGTGA | 0.169 ± 0.069
133 | GTGCGAAA | 0.4765 ± 0.0018
134 | AGGGTGAT | 0.123 ± 0.024
135 | CAAGTGGG | 0.265 ± 0.022
136 | GTGATCAC | 0.366 ± 0.022
137 | TGTCGACA | 0.384 ± 0.01
138 | TCCGTGAA | 0.16 ± 0.012
139 | AGAGGTGG | 0.285 ± 0.031
140 | ATTCTGTG | -0.0566 ± 0.036
141 | CGTGTCAA | 0.4367 ± 0.0011
142 | CACCACCA | 0.145 ± 0.0054
143 | ACTCGCAC | 0.394 ± 0.035
144 | AATAGGTC | -0.154 ± 0.017
145 | ACCCGAGA | 0.0223 ± 0.0071
146 | CGCCACAC | 0.3647 ± 0.0013
147 | GCTGTTAA | 0.162 ± 0.0053
148 | AGCCGTCG | 0.0127 ± 0.019
149 | CTGACATC | -0.107 ± 0.031
150 | AAGGGAAA | -0.289 ± 0.05

Row | Sequence | PBM E-score of 8-mer
151 | CAAAGGTA | -0.0771 ± 0.04
152 | CGCGTCAA | 0.313 ± 0.006
153 | CTCGCATC | 0.129 ± 0.052
154 | GGGTGTAC | -0.0335 ± 0.078
155 | CTCTGGGA | 0.00265 ± 0.049
156 | ATCTCCAC | 0.0376 ± 0.0077
157 | CAAGGTTC | 0.047 ± 0.016
158 | AGGTGGTA | 0.405 ± 0.011
159 | GCACACAC | 0.294 ± 0.035
160 | CAGACAAA | -0.0589 ± 0.033
161 | CACTTGTA | 0.116 ± 0.046
162 | CGCAGAGA | -0.217 ± 0.082
163 | ATGCTTCG | 0.0174 ± 0.071
164 | GAGTGACA | 0.343 ± 0.033
165 | CCGCGCGA | 0.203 ± 0.03
166 | ATCACCTA | 0.321 ± 0.065
167 | CTTCGCGC | 0.407 ± 0.032
168 | AGTGTTAA | 0.436 ± 0.021
169 | CATCACAG | 0.184 ± 0.0071
170 | ATTAGCAG | 0.0716 ± 0.046
171 | AGGTGCCA | 0.46212 ± 0.00034
172 | AACCTTTC | -0.0391 ± 0.099
173 | CGTTGACC | 0.0141 ± 0.0079
174 | TGCGAGAA | 0.36401 ± 0.00027
175 | CGTAAGTA | 0.169 ± 0.0079

Row | Sequence | PBM E-score of 8-mer
176 | AACTCTGA | -0.0644 ± 8.5e-05
177 | AGTGCGAT | 0.4291 ± 0.0025
178 | AGTGAGAG | 0.3 ± 0.0092
179 | AATCTCTC | -0.1 ± 0.11
180 | AATCCCAC | 0.151 ± 0.013
181 | AGTGGAGA | -0.0675 ± 0.13
182 | CGCGACAC | 0.35396 ± 0.00035
183 | AGTTCACA | 0.442 ± 0.013
184 | CTTGACCC | -0.308 ± 0.038
185 | AGACTCGG | -0.23 ± 0.019
186 | GTGTCGCA | 0.367 ± 0.021
187 | GCGCGAAC | 0.439 ± 0.018
188 | ATCCTGTG | 0.00404 ± 0.015
189 | GGCGTCAC | 0.373 ± 0.024
190 | CGTGCGAA | 0.4443 ± 0.0016
191 | CTTGTCAC | 0.39 ± 0.013
192 | AGTCGACA | 0.179 ± 0.051
193 | AATCGCGA | 0.3847 ± 0.00013

Source: the supplement of paper PMC4166925
